From PubChem BioAssay (EPA / NIEHS)
“And” between values parts separate entries of the source, which are not always exact repeats. Equal values may be shown once. Results filed as inconclusive are left out. Some compounds were tested as several samples or in several runs, with calls that do not always agree. The source made the active and inactive calls. Rule for the calls, unless noted: active = hit-call score of the fitted dose curve at least 0.9, where 1 is the maximum; inactive = score below 0.9.

How the values were obtained:
[1] = read-out: Interleukin-8 (IL8), CXCL8 (gene 3576); assay: BSK_BE3C_IL8: BioMAP Diversity Plus: BE3C Assay for Interleukin-8 (IL8) Biomarker Activity (AID 2284280); settings: primary human bronchial epithelial cells
Method in brief: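 Primary human bronchial epithelial cells (BE3C system) exposed 24 h; IL-8 measured by ELISA and fitted in positive direction versus DMSO. Overt cytotoxicity assessed by SRB total-protein staining in parallel cultures.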

[2] = read-out: Epidermal growth factor receptor (EGFR), EGFR (gene 1956); assay: BSK_BE3C_EGFR: BioMAP Diversity Plus: BE3C Assay for Epidermal growth factor receptor (EGFR) Biomarker Activity (AID 2284281); settings: primary human bronchial epithelial cells
Method in brief: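 Human primary bronchial epithelial cells (BE3C system) dosed with chemicals; EGFR measured by ELISA at 24 h, fitted in the positive direction relative to DMSO. Cytotoxicity tracked in parallel cultures by SRB total-protein staining.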

KRT18 (gene 3875) = assay: BSK_BE3C_Keratin818: BioMAP Diversity Plus: BE3C Assay for Keratin 818 Biomarker Activity (AID 2284282); settings: primary human bronchial epithelial cells
Method in brief: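 Chemicals are added to human lung bronchial epithelial primary cells (BE3C system) and incubated 24 h. Keratin 8/18 is then measured by ELISA, with parallel SRB total-protein staining gauging overt cytotoxicity.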

[3] = read-out: Matrix Metallopeptidase 9 (MMP9), MMP9 (gene 4318); assay: BSK_BE3C_MMP9: BioMAP Diversity Plus: BE3C Assay for Matrix Metallopeptidase 9 (MMP9) Biomarker Activity (AID 2284283); settings: primary human bronchial epithelial cells
Method in brief: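 Human primary bronchial epithelial cells exposed 24 h to compound. MMP9 quantified by ELISA. SRB total-protein staining of parallel cultures assesses cytotoxicity. Positive-direction fit relative to DMSO.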

[4] = read-out: Plasminogen activator inhibitor-1 (PAI1), SERPINE1 (gene 5054); assay: BSK_CASM3C_PAI1: BioMAP Diversity Plus: CASM3C Assay for Plasminogen activator inhibitor-1 (PAI1) Biomarker Activity (AID 2284284); settings: primary human coronary artery smooth muscle cells;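 note: PAI-1 protein level measured by ELISA 24 h after dosing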
[5] = read-out: Monocyte Chemoattractant Protein-1 (MCP1), CCL2 (gene 6347); assay: BSK_hDFCGF_MCP1: BioMAP Diversity Plus: hDFCGF Assay for Monocyte Chemoattractant Protein-1 (MCP1) Biomarker Activity (AID 2284285); settings: primary human foreskin fibroblasts
Method in brief: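 Human foreskin fibroblasts (hDFCGF system) were exposed to compound and secreted MCP-1 was measured by ELISA after 24 hours. Activity was fitted relative to DMSO. Cytotoxicity was checked by SRB total-protein staining in parallel cultures.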

[6] = read-out: Intercellular Adhesion Molecule 1 (ICAM1), ICAM1 (gene 3383); assay: BSK_hDFCGF_ICAM1: BioMAP Diversity Plus: hDFCGF Assay for Intercellular Adhesion Molecule 1 (ICAM1) Biomarker Activity (AID 2284287); settings: primary human foreskin fibroblasts
Method in brief: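 Primary human foreskin fibroblasts (hDFCGF system) dosed with chemical; ICAM-1 quantified by ELISA at 24 h relative to DMSO. Parallel SRB total-protein staining to assess overt cytotoxicity.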

CD40, CD40 (gene 958) = assay: BSK_IMphg_CD40: BioMAP Diversity Plus: IMphg Assay for CD40 Biomarker Activity (AID 2284288); settings: primary human endothelial cells with macrophages
Method in brief: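 Venular endothelial cells co-cultured with macrophages (human primary), CD40 measured by ELISA 24 h after dosing. Positive-direction fit vs DMSO baseline; cytotoxicity tracked by SRB total-protein staining in parallel cultures.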

[7] = read-out: TIMP metallopeptidase inhibitor 2 (TIMP2), TIMP2 (gene 7077); assay: BSK_hDFCGF_TIMP2: BioMAP Diversity Plus: hDFCGF Assay for TIMP metallopeptidase inhibitor 2 (TIMP2) Biomarker Activity (AID 2284289); settings: primary human foreskin fibroblasts
Method in brief: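 Primary human foreskin fibroblasts in the hDFCGF system, dosed for 24 h; TIMP-2 level measured by ELISA, fitted in the positive direction against DMSO; cytotoxicity checked in parallel by sulforhodamine B total protein staining.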

[8] = read-out: Interleukin-1 alpha (IL1a), IL1A (gene 3552); assay: BSK_IMphg_IL1a: BioMAP Diversity Plus: IMphg Assay for Interleukin-1 alpha (IL1a) Biomarker Activity (AID 2284290); settings: primary human endothelial cells with macrophages
Method in brief: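 Human venular endothelial cells co-cultured with macrophages, IMphg system. IL-1α is measured by ELISA 24 h after dosing and fitted in the positive direction against DMSO. Cytotoxicity is assessed by SRB staining of parallel cultures.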

[9] = read-out: E-selectin (Homo sapiens) (UniProt P16581); assay: BSK_IMphg_ESelectin: BioMAP Diversity Plus: IMphg Assay for Eselectin Biomarker Activity (AID 2284291); settings: primary human endothelial cells with macrophages
Method in brief: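 Human venular endothelial cell–macrophage co-culture, E-selectin measured by ELISA 24 h after chemical dosing. Signal fitted in the positive direction against DMSO as negative control and baseline.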

[10] = read-out: Macrophage colony-stimulating factor (MCSF), CSF1 (gene 1435); assay: BSK_IMphg_MCSF: BioMAP Diversity Plus: IMphg Assay for Macrophage colony-stimulating factor (MCSF) Biomarker Activity (AID 2284293); settings: primary human endothelial cells with macrophages
Method in brief: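 Co-culture of human venular endothelial cells and macrophages, 24 hours of chemical exposure. M-CSF quantified by ELISA, with parallel SRB total-protein staining for cytotoxicity; activity fitted relative to DMSO.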

[11] = read-out: Interleukin-10 (IL10), IL10 (gene 3586); assay: BSK_IMphg_IL10: BioMAP Diversity Plus: IMphg Assay for Interleukin-10 (IL10) Biomarker Activity (AID 2284294); settings: primary human endothelial cells with macrophages
Method in brief: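 Human venular endothelial cells cocultured with macrophages, dosed 24 h; IL-10 measured by ELISA, activity relative to DMSO. Cytotoxicity assessed in parallel cultures by sulforhodamine B total-protein staining.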

[12] = BSK_IMphg_SRB.Mphg: Macrophage Viability Assessment in the BioMAP Diversity Plus: IMphg Assay (AID 2284295); settings: primary human endothelial cells with macrophages
Method in brief: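 Venular endothelial cells co-cultured with macrophages, read 24 h after dosing. Total protein measured by 0.1% SRB staining after 10% TCA fixation, absorbance at 560 nm. Fitted in positive direction against DMSO baseline.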

[13] = read-out: Thrombomodulin, THBD (gene 7056); assay: BSK_LPS_Thrombomodulin: BioMAP Diversity Plus: LPS Assay for Thrombomodulin Biomarker Activity (AID 2284296); settings: primary human HUVEC with PBMC
Method in brief: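 Human umbilical vein endothelial cells co-cultured with PBMC and stimulated with LPS; cell-surface thrombomodulin measured by ELISA 24 hours after compound. Gain or loss versus DMSO; cytotoxicity checked by SRB staining in parallel cultures.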

[14] = read-out: Vascular cell adhesion molecule 1 (VCAM1), VCAM1 (gene 7412); assay: BSK_IMphg_VCAM1: BioMAP Diversity Plus: IMphg Assay for Vascular cell adhesion molecule 1 (VCAM1) Biomarker Activity (AID 2284286); settings: primary human endothelial cells with macrophages
Method in brief: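 Human venular endothelial cells co-cultured with macrophages; VCAM-1 quantified by ELISA 24 h after dosing, fitted in the positive direction against DMSO. Cytotoxicity was checked in parallel cultures by SRB total-protein staining (0.1% SRB after 10% TCA fixation, 560 nm).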

IYD (gene 389434) = assay: CCTE_GLTED_hIYD: CCTE's human Iodotyrosine Deiodinase (xIYD) Inhibition Assay, Great Lakes Toxicology and Ecology Division (GLTED) Lab (AID 2284317; active = hit-call score of the fitted dose curve at least 0.9, where 1 is the maximum;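 note: cell-free human IYD enzyme made in baculovirus insect cells; iodide freed from monoiodotyrosine measured by cerium arsenite color change at 420 nm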)
Method in brief: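 Absorbance change at 420 nm from the iodide-catalysed cerium-arsenic reaction reports free iodide released by human IYD from monoiodotyrosine. Enzyme, substrate and chemical are incubated 3 h; loss of signal is fitted relative to DMSO baseline.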

[15] = BSK_IMphg_SRB: Viability Assessment in the BioMAP Diversity Plus: IMphg Assay (AID 2284292); settings: primary human endothelial cells with macrophages;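 note: measured one day after compound addition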
Method in brief: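 Human venular endothelial cells with macrophages, 24 h after chemical dosing; total protein by 0.1% SRB staining after 10% TCA fixation, read at 560 nm. Positive-direction fitting versus DMSO baseline.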

[16] = CCTE_Mundy_HCI_iCellGluta_NOG_NeuriteLength: CCTE's Neurite Outgrowth Assay in iCellGluta cells for Neurite Length, Mundy Lab (AID 2284318; active = hit-call score of the fitted dose curve at least 0.9, where 1 is the maximum)
Method in brief: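 Automated high-content imaging of betaIII-tubulin (Alexa Fluor-488) and Hoechst-stained cells gave neurite length, normalized to the DMSO baseline.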

CD69, CD69 (gene 969) = assay: BSK_LPS_CD69: BioMAP Diversity Plus: LPS Assay for CD69 Biomarker Activity (AID 2284303); settings: primary human HUVEC with PBMC
Method in brief: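 Human umbilical vein endothelial cells co-cultured with PBMC under LPS stimulation, chemical exposure 24 h; cell-surface CD69 measured by ELISA and fitted in the positive direction versus DMSO.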

Measured: AC50

E-selectin (Homo sapiens), sequence (P16581 whole entry, looked up): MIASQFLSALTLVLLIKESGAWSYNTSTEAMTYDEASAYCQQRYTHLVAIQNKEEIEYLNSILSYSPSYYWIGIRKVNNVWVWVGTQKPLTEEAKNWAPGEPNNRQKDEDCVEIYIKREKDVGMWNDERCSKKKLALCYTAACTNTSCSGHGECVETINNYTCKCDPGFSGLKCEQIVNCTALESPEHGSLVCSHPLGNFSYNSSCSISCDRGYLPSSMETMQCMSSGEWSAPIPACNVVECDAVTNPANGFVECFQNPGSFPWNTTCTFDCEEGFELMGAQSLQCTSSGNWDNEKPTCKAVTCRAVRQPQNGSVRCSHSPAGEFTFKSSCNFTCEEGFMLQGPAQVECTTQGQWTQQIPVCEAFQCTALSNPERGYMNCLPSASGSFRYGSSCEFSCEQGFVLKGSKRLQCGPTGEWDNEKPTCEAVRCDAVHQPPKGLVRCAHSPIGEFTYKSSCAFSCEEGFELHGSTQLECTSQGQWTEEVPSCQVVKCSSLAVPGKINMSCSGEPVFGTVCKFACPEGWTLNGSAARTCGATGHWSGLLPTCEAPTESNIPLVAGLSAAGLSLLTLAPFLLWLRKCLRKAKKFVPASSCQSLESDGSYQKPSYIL

O=C(Cl)C(F)(F)C(F)(F)C(F)(F)C(F)(F)C(F)(F)C(F)(F)C(F)(F)F
inactive: [1] | [2] | KRT18 (gene 3875) | [3] | [4] | [5] | [6] | CD40, CD40 (gene 958) | [7] | [8] | [9] | [10] | [11] | [12] | [13]
active: [1] 15.9 µM

O=C(O)C(F)(F)C(F)(F)C(F)(F)OC(F)(C(F)(F)F)C(F)(F)F
active: [3] 6.87 µM
inactive: [1] | [2] | KRT18 (gene 3875) | [3] | [4] | [5] | [14] | [6] | CD40, CD40 (gene 958) | [7] | [8] | [9] | [10] | [11] | [12] | [13]

O=S(=O)(Cl)C(F)(F)C(F)(F)C(F)(F)C(F)(F)C(F)(F)C(F)(F)C(F)(F)C(F)(F)F
inactive: KRT18 (gene 3875) | [4] | [5] | [6] | CD40, CD40 (gene 958) | [7] | [8] | [9] | [10] | [11] | [12] | [13]
active: [1] 41.3 µM and 21.5 µM | [2] 22.7 µM and 30 µM | KRT18 (gene 3875) 46.7 µM | [3] 55.1 µM and 55.2 µM | [11] 54.1 µM | IYD (gene 389434) 100 µM

CNS(=O)(=O)C(F)(F)C(F)(F)C(F)(F)C(F)(F)C(F)(F)C(F)(F)C(F)(F)C(F)(F)F
inactive: [2] | KRT18 (gene 3875) | [4] | [5] | [6] | CD40, CD40 (gene 958) | [7] | [15] | [10] | [11] | [12] | [13]
active: [1] 30 µM and 2.67 µM | [3] 4.25 µM and 373 nM | [6] 36.8 µM | [7] 7.96 µM | [8] 6.58 µM and 9.9 µM | [9] 5.55 µM and 8.07 µM | [11] 17.9 µM

CCN(CCO)S(=O)(=O)C(F)(F)C(F)(F)C(F)(F)C(F)(F)C(F)(F)C(F)(F)C(F)(F)C(F)(F)F
inactive: KRT18 (gene 3875) | [4] | [6] | CD40, CD40 (gene 958) | [7] | [8] | [10] | [11] | [12] | [16]
active: [1] 19.3 µM and 11.8 µM | [2] 23.2 µM and 13.9 µM | [3] 21.5 µM and 43.3 µM | [5] 32.7 µM and 30 µM | CD40, CD40 (gene 958) 36.9 µM | [9] 5.54 µM and 6.2 µM | [12] 44.2 µM | [13] 16.6 µM and 13.5 µM

CO[Si](C)(CCC(F)(F)C(F)(F)C(F)(F)C(F)(F)C(F)(F)C(F)(F)F)OC
not listed: [14] | IYD (gene 389434) | [16]
inactive: all other assays above

O=C(O)C(F)(F)OC(F)(F)C(F)(F)OC(F)(F)C(F)(F)OC(F)(F)F
active: [3] 1.47 µM
inactive: [1] | [2] | KRT18 (gene 3875) | [3] | [4] | [5] | [6] | CD40, CD40 (gene 958) | [7] | [8] | [9] | [10] | [11] | [12] | [13]

OCC(O)CC(F)(F)C(F)(F)C(F)(F)C(F)(F)C(F)(F)C(F)(F)C(F)(F)C(F)(F)F (stereo not drawn)
not listed: [14] | IYD (gene 389434) | [16] | CD69, CD69 (gene 969)
inactive: all other assays above

FC(F)(F)C(F)(F)C(F)(F)C(F)(F)C(F)(F)C(F)(F)C(F)(F)CCI
active: [1] 0.662 µM
inactive: [1] | [2] | KRT18 (gene 3875) | [3] | [4] | [5] | [6] | CD40, CD40 (gene 958) | [7] | [8] | [9] | [10] | [11] | [12] | [13] | CD69, CD69 (gene 969)

O=C(O)C(F)(F)C(F)(F)C(F)(F)C(F)(F)C(F)(F)C(F)(F)C(F)F
inactive: [1] | [2] | KRT18 (gene 3875) | [3] | [4] | [5] | [14] | [6] | CD40, CD40 (gene 958) | [7] | [8] | [9] | [10] | [11] | [12] | [13]
active: [7] 0.957 µM

C=CC(=O)OCCC(F)(F)C(F)(F)C(F)(F)C(F)(F)F
inactive: [1] | [2] | KRT18 (gene 3875) | [3] | [4] | [5] | CD40, CD40 (gene 958) | [7] | [8] | [9] | [10] | [11] | [12] | [13]
active: [5] 20.3 µM | [6] 30 µM and 38.2 µM | [7] 2.55 µM
